Reference: PubChem BioAssay (NCATS)
Where “and” joins values, the source holds several entries; their conditions need not be identical. Equal values may be shown once. Results filed as inconclusive are left out. A call without a number means that no potency is given here. A number with no mark means an inactive call. Calls of active or inactive are those of the source. Calls come from the whole dose curve; as a rule, active = well fitted cell-killing curve with a large enough effect; inconclusive = small, poorly fitted or top-dose-only effect, or effect the other way; inactive = no such curve, though single readings can be large or run the other way.

Legend:
[1] = Viability qHTS for spleen associated tyrosine kinase inhibitor (SYKi) naive MV4-11 cells (AID 1963823); note: nearly all actives have a fitted effect of over 40% in size
Outline: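 Cells: MV4-11, SYK inhibitor naive, 500 per well. Treatment: library compounds, 72 hr, 37 C, 5% CO2. Read-out: CellTiter-Glo luminescence after 10 min RT.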

[2] = Viability qHTS for spleen associated tyrosine kinase inhibitor (SYKi) drug resistant MV4-11 cells (AID 1963824); note: nearly all actives have a fitted effect of over 35% in size
Outline: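 SYK inhibitor-resistant MV4-11 AML cells, 500 per well, added to predispensed compounds and incubated 72 hr at 37 C, 5% CO2. Viability measured by CellTiter-Glo luminescence after 10 min at room temperature.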
Potency is the fitted concentration of half-maximal effect.

Row | SMILES | viability (% of control) [1] | viability, % of control [2] | Potency [1] | Potency [2]
1 | CC1OC(OC2C(C)OC(OC3C(O)C(CO)OC(O[C@H]4CC[C@@]5(C)C(CC[C@]6(C)C5CC=C5C7[C@@H](C)[C@H](C)CC[C@]7(C(=O)O)CC[C@]56C(=O)O)C4(C)C)C3O)C(O)C2O)C(O)C(O)C1O (stereo not given in full) | 75.5% [at 9.25 µM] | 78.3% [at 9.25 µM] |  | 
2 | CCCCOc1ccc(CC/C=C2\SC(=O)N(CCN)C2=O)cc1 |  |  | 5.17 µM (active) | 2.91 µM (active)
3 | C[C@@H]1O[C@@H](O[C@H]2[C@@H]3C=CO[C@@H](O[C@@H]4O[C@H](CO)[C@@H](O)[C@H](O)[C@H]4O)[C@@H]3[C@@]3(CO)O[C@@H]23)[C@H](O)[C@H](OC(=O)/C=C/c2ccc(O)c(O)c2)[C@H]1O |  |  | inactive | inactive
4 | O=C(/C=C/c1ccc(O)cc1)O[C@H]1[C@H](OC2CCCCC2O)O[C@H](CO)[C@@H](O)[C@@H]1O (stereo not given in full) |  |  | inactive | inactive
5 | CC(=O)O[C@@]1(C)[C@@H]2CC(=C(C)C)C(=O)C[C@@]2(C)CC[C@H]1OC(=O)C1(C)OC1C (stereo not given in full) |  |  | inactive | inactive
6 | CN[C@H](CC(C)C)C(=O)N[C@H]1C(=O)N[C@@H](CC(N)=O)C(=O)N[C@H]2C(=O)N[C@H]3C(=O)N[C@H](C(=O)N[C@H](C(=O)O)c4cc(O)cc(O)c4-c4cc3ccc4O)[C@H](O[C@H]3C[C@](C)(N)[C@@H](O)[C@H](C)O3)c3ccc(c(Cl)c3)Oc3cc2cc(c3O[C@@H]2O[C@H](CO)[C@@H](O)[C@H](O)[C@H]2O[C@H]2C[C@](C)(NCc3ccc(-c4ccc(Cl)cc4)cc3)[C@@H](O)[C@H](C)O2)Oc2ccc(cc2Cl)[C@H]1O |  |  | inactive | inactive
7 | CC(C)CC[C@@H](O)[C@](C)(O)[C@H]1CC[C@@]2(O)C3=CC(=O)[C@@H]4C[C@@H](O)[C@@H](O)C[C@]4(C)[C@H]3CC[C@]12C |  |  | inactive | inactive
8 | CN1CCN(c2nc(C3=C(c4c[nH]c5ccccc45)C(=O)NC3=O)c3ccccc3n2)CC1 |  |  | 206 nM (active) and 833 nM (active) | 461 nM (active) and 2.35 µM (active)
9 | CC1OC(OC2C(OC3C(O[C@H]4CC[C@@]5(C)C(CC[C@]6(C)C5C(=O)C=C5C7CC(C)(C)CC(O)[C@]7(C)CC[C@]56C)C4(C)C)OC(C(=O)O)C(O)C3O)OCC(O)C2O)C(O)C(O)C1O (stereo not given in full) | 54.7% [at 9.25 µM] | 71.2% [at 9.25 µM] |  | 
10 | CCOC(=O)c1cnn(-c2ccc(NC(=O)C(Cl)=C(Cl)Cl)cc2)c1C(F)(F)F |  |  | 0.58 µM (active) | 0.366 µM (active)
11 | COC(=O)c1ccccc1O[C@@H]1O[C@H](CO[C@@H]2OC[C@@H](O)[C@H](O)[C@H]2O)[C@@H](O)[C@H](O)[C@H]1O |  |  | inactive | inactive
12 | COc1cc(C(C)=O)ccc1O[C@@H]1O[C@H](CO)[C@@H](O)[C@H](O)[C@H]1O |  |  | inactive | inactive
13 | CC(O)C1NC(=O)C2CCCN2C1=O (stereo not given) |  |  | inactive | inactive
14 | C/C=C/C(O)C1OC(=O)CC1Nc1ccc(C(=O)O)cc1 (stereo not given) |  |  | inactive | inactive
15 | Cc1ccc(-c2c(-c3nn(C)c4ncnc(N5CC[C@H](N6CCCCC6)C5)c34)cnn2C)cc1 |  |  | inactive | inactive
16 | CCOC(=O)c1cccc(CNc2ccc(N(C)C(=O)Nc3ccccc3)cc2)c1 |  |  | 18.4 µM (active) | 11.6 µM (active)
17 | O=C(CCCCC1CCCCC1)N1CCC(c2cnc[nH]2)CC1 |  |  | 13 µM (active) | 8.2 µM (active)
18 | CCC(C)/C=C(C)/C=C/C1=CC2=C(Cl)C(=O)C(C)(OC(C)=O)C(=O)C2=CN1C(CCCN=C(N)N)C(=O)O (stereo not given) |  |  | inactive | inactive
19 | C[C@@H]1C(=O)O[C@H](C)[C@H]1CC(=O)[C@](C)(O)[C@H]1CC[C@@]2(O)C3=CC(=O)[C@@H]4C[C@@H](O)[C@@H](O)C[C@]4(C)C3CC[C@]12C (stereo not given in full) |  |  | inactive | inactive
20 | CN1c2ccccc2C(=O)N2CCC3c4ccccc4NC3C21 (stereo not given) |  |  | 2.55 µM (active) | 1.8 µM (active)
21 | CN[C@H](CC(C)C)C(=O)N[C@H]1C(=O)N[C@@H](CC(N)=O)C(=O)N[C@H]2C(=O)N[C@H]3C(=O)N[C@H](C(=O)N[C@H](C(=O)O)c4cc(O)cc(O)c4-c4cc3ccc4O)[C@H](O)c3ccc(c(Cl)c3)Oc3cc2cc(c3O[C@@H]2O[C@H](CO)[C@@H](O)[C@H](O)[C@H]2O[C@H]2C[C@](C)(N)[C@H](O)[C@H](C)O2)Oc2ccc(cc2Cl)[C@H]1O |  |  | inactive | inactive
22 | N#Cc1ccc2[nH]cc(CCCCN3CCN(c4ccc5oc(C(N)=O)cc5c4)CC3)c2c1 |  |  | 11.6 µM (active) | 18.4 µM (active)
23 | COc1ccc([C@H]2OC[C@H]3O[C@@H](O[C@H]4[C@@H]2NC[C@@H]4O)[C@H](O)[C@H]3O)cc1 |  |  | 0.64 µM (active) | 0.404 µM (active)
24 | CCN(CC)CCCS(=O)(=O)N[C@H](CCc1ccccc1)c1nc(Cc2ccc(Br)cc2)no1 |  |  | 20.6 µM (active) | 20.6 µM (active)
25 | CCOC(CN1C(=O)[C@](CC(=O)Nc2ccc(C)cc2)(NC(=O)Nc2ccc(C)cc2)c2ccccc21)OCC |  |  | 18.6 µM (active) | 14.8 µM (active)
26 | CCc1nn(CCO)c(CC)c1Oc1cc(C#N)cc(C#N)c1 |  |  | inactive | inactive
27 | CC(C)(C)c1ccc(NC(=O)N2CCN(c3ncccc3Cl)CC2)cc1 |  |  | 3.66 µM (active) | 4.11 µM (active)
28 | CC/C(=C(\c1ccc(O)cc1)c1ccc(OCCNC)cc1)c1ccccc1 |  |  | inactive | inactive

Row | SMILES | viability (% of control) [1] | viability, % of control [2] | Potency [1] | Potency [2]
29 | Cn1cnc2c(NCc3ccccc3)nc(NCCO)nc21 |  |  | inactive | inactive
30 | O=S(=O)(NCc1cccc2ccccc12)c1cc(Cl)c(Oc2cccc(N3CCNCC3)c2)s1 |  |  | 2.59 µM (active) | 4.61 µM (active)
31 | CC(C)[C@@](C)(O)[C@@H]1CN(c2nc(-c3[nH]nc4ncccc34)c(F)cc2Cl)CCN1 |  |  | 0.366 µM (active) | 0.731 µM (active)
32 | Cc1cc(-c2nc(C(=O)Nc3cn(C4CCOCC4)nc3C(N)=O)co2)ccn1 |  |  | 0.0461 µM (active) | 0.146 µM (active)
33 | CC1=C(C(=O)O)/C(=C\CO[C@@H]2O[C@H](CO)[C@@H](O)[C@H](O)[C@H]2O)C(OC(=O)/C=C/c2ccc(O)cc2)C1 (stereo not given in full) |  |  | inactive | inactive
34 | COc1cc(O)cc(C)c1C(=O)OC1C(CO)OC(n2ccc(=O)[nH]c2=O)C1OC(C)=O (stereo not given) |  |  | 5.63 µM (active) | inactive
35 | COC(=O)C1=CO[C@@H](O[C@@H]2O[C@H](CO)[C@@H](O)[C@H](O)[C@H]2O)[C@@H]2[C@@](C)(O)[C@@H](O)C[C@]12O |  |  | inactive | inactive
36 | C=C[C@H]1[C@H](O[C@@H]2O[C@H](CO[C@@H]3OC[C@](O)(CO)[C@H]3O)[C@@H](O)[C@H](O)[C@H]2O)OC=C2C(=O)OCC[C@H]21 |  |  | inactive | inactive
37 | CC1CCC2(C(=O)O)CCC3(C)C(=CCC4C5(C)CCC(O)C(C)(C(=O)O)C5CCC43C)C2C1(C)O (stereo not given) |  |  | inactive | inactive
38 | COc1ccc(-c2cnc3ccc(NCc4ccc(S(N)(=O)=O)cc4)nn23)cc1OC |  |  | 0.92 µM (active) | 1.64 µM (active)
39 | CC(C)C[C@H](NC(=O)[C@@H]1O[C@H]1C(=O)O)C(=O)NCCCCN=C(N)N |  |  | inactive | inactive
40 | CCCc1cc(C)[nH]c(=O)c1CNC(=O)c1cc(-c2ccc(N3CCN(C(C)C)CC3)nc2)cc2c1cnn2C(C)C |  |  | 13 µM (active) and 5.9 µM (active) | 8.2 µM (active) and 8.33 µM (active)
41 | Nc1nc2c(nc(Br)n2[C@@H]2O[C@@H]3COP(=O)(O)O[C@H]3[C@H]2O)c(=O)[nH]1 |  |  | inactive | inactive
42 | CC/C=C\CC1C(=O)CCC1CC(=O)OC (stereo not given) |  |  | inactive | inactive
43 | CC(C)(O)C1CC=C(C(=O)OC[C@H]2O[C@@H](OC(=O)C3=CCC(C(C)(C)O)CC3)[C@H](O)[C@@H](O)[C@@H]2O)CC1 (stereo not given in full) |  |  | inactive | inactive
44 | O=C(/C=C\n1cnc(-c2cc(C(F)(F)F)cc(C(F)(F)F)c2)n1)N1CC(F)(F)C1 |  |  | 0.366 µM (active) | 0.731 µM (active)
45 | N#Cc1cc([N+](=O)[O-])c2sc(C(N)=O)[n+]([O-])c2c1 |  |  | 1.84 µM (active) | 1.64 µM (active)
46 | CC1(O)CCC2C(C3C1CCC3(C)O)C2(C)C (stereo not given) |  |  | inactive | inactive
47 | COc1cc2ncnc(Sc3nnc(C)s3)c2cc1OC |  |  | 0.82 µM (active) | 1.16 µM (active)
48 | COc1cc(C(=O)OC[C@@]2(O)CO[C@@H](O[C@H]3[C@H](Oc4ccc(O)cc4)O[C@H](CO)[C@@H](O)[C@@H]3O)[C@@H]2O)cc(OC)c1O |  |  | inactive | inactive
49 | C=C[C@H]1C(O[C@@H]2O[C@H](CO)[C@@H](O)[C@H](O)[C@H]2O)OC=C2C(=O)N3CCc4c([nH]c5ccccc45)[C@H]3C[C@H]21 (stereo not given in full) |  |  | inactive | inactive
50 | O=C(O)/C=C/c1ccc(-c2ccc(O)c(C34CC5CC(CC(C5)C3)C4)c2)cc1 |  |  | 0.184 µM (active) | 0.103 µM (active)
51 | CC1CCC2(NC1)OC1C(O)C3C4CCC5CC(O[C@@H]6O[C@H](CO)[C@@H](O)[C@H](O)[C@H]6O[C@@H]6O[C@@H](C)[C@H](O)[C@@H](O)[C@H]6O)CCC5(C)C4CCC3(C)C1C2C (stereo not given in full) |  |  | inactive | inactive
52 | Cn1cc(C2=C(c3coc4ccccc34)C(=O)NC2=O)c2cc(Br)ccc21 |  |  | 14.6 µM (active) | 7.31 µM (active)
53 | C=C1CCC[C@]2(C)CC/C(=C(/CO)C(=O)OC)C[C@@H]12 |  |  | 20.6 µM (active) | 14.6 µM (active)
54 | CC(=O)N[C@H](Cc1ccc(O)cc1)C(=O)N[C@H](CCCN=C(N)N)C(=O)N[C@H](Cc1ccccc1)C(N)=O |  |  | inactive | inactive
55 | CC1(C(=O)O)CCCC2(C)C1CCC13CC(CCC21)C1(CO)OC31 (stereo not given) |  |  | inactive | inactive
